Assay results published in PubChem BioAssay.

Test: calcein-AM signal in unstimulated myeloma cells – cell-based, calcein-AM fluorescence, 48 h, PK04 Diversity Set, profiling panel (AID 1166);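 also: cells grown under basal conditions without added stimulus; test concentration not given here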
Details: RPMI8226 myeloma viability, higher = more signal

| Structure (SMILES) | z-score |
| --- | --- |
| CC(CCN1CCCCc2nc(C)c(C)cc21)=NOC[C@@H](C)[C@H](OCc1ccccc1)C(C)C | 0.327 |
| COC(=O)CC=C[C@@H](C)[C@@H](C=NO[C@@H]1O[C@H](COC(C)=O)[C@@H](OC(C)=O)[C@H](OC(C)=O)[C@H]1OC(C)=O)OC | 0.418 |
| CO[C@@H]1COC(=O)[C@H](CCSC)NC(=O)CC=C[C@@H](C)COC(=O)CCC[C@H]1C | -0.687 |
| CCCNC(=O)OC[C@H]1O[C@H](CCON=C(C)CCC(=O)OC[C@H]2O[C@H](c3ccccc3)C=C[C@@H]2Oc2ccc(OC)cc2)C=C[C@@H]1Oc1ccc(OC)cc1 | -0.303 |
| CCN1C(=O)[C@@H]2[C@H]3C(=CC[C@@H]2C1=O)C1(OCCCO1)[C@H]1O[C@H]1[C@H]3O | -3.24 |
| O=C1[C@H]2[C@H]3[C@H](O)[C@H](O)CC(=NOC[C@@H](O)COCc4ccco4)[C@H]3CC[C@H]2C(=O)N1Cc1ccccc1 | -2.06 |
| CO[C@H]1COC(=O)[C@@H](C)COC(=O)[C@H](C)NC(=O)CC=C[C@H]1C | 0.235 |
| C[C@H]1COC(=O)[C@@H]2CCCN2C(=O)[C@@H](C)COC(=O)[C@H](Cc2ccccc2)NC1=O | -0.364 |
| COC(=O)CC=C[C@@H](C)[C@H](OCc1cccc(-c2ccccc2)c1)C1CCCCC1 | -0.771 |
| C=CC[C@@H]1C=C[C@H](ON=C(C)CCC(=O)OC[C@H]2O[C@H](C#Cc3ccccc3)C=C[C@@H]2Oc2ccc(C)cc2)[C@@H](CO)O1 | -0.737 |
| CON=C[C@@H](NS(=O)(=O)c1ccc(C)cc1)[C@H](C)C=CCC(=O)OC | 0.226 |
